Results filed as inconclusive are left out. Activity calls are given as the source filed them. Calls follow the shape of the dose curve; as a rule, active = well fitted cell-killing curve with a large enough effect in the repeat runs; inconclusive = weak or mixed curves, or effect the other way; inactive = no such curve, though single readings can be large or run the other way.
% is scaled to controls: 0 for no effect and ±100 for the full control effect.

A short description of this experiment: qHTS assay for small molecule activators of the heat shock response signaling pathway - cell viability counter screen (AID 743209). Also: nearly all actives have a fitted effect of over 50% in size. To be noted: HSE-bla HeLa viability, CellTiter-Glo luminescence, 5 h; series mostly up to 62.6 µM; activity change, negative = cytotoxicity: at the top concentration. The text has this:
U.S. Tox21 Program National Center for Advancing Translational Sciences [NCATS] NIH Chemical Genomics Center [NCGC] U.S. Environmental Protection Agency [EPA] National Institutes of Environmental Health Sciences [NIEHS] National Toxicology Program [NTP] U.S. Food and Drug Administration [FDA] Tox21 Assay Overview: Various chemicals, environmental and physiological stress conditions may lead to the activation of heat shock response/ unfolded protein response (HSR/UPR). There are three heat shock transcription factors (HSFs) (HSF-1, -2, and -4) mediating transcriptional regulation of the human HSR. To identify the compounds that activate HSR signaling, HSE-bla HeLa cell line (Invitrogen, Carlsbad, CA, USA) containing a beta-lactamase reporter gene under the control of the heat shock response elements was used to screen Tox21 10K compound library. The cytotoxicity of the Tox21 compound library against the HSE-bla HeLa cell line was tested in parallel by measuring the cell viability using CellTiter-Glo assay (Promega, Madison, WI) in the same wells.
Tox21 Assay Protocol Summary: The CellSensor HSE-bla HeLa cells (Invitrogen, Carlsbad, CA, USA) were dispensed at 1500 cells/6uL/well into 1536-well black wall/clear bottom plates using a Multidrop combi (Thermo Fisher Scientific, Waltham, MA) dispenser. After the assay plates were incubated at 37 C and 5% CO2 overnight, 23 nL of compounds dissolved in DMSO, positive controls or DMSO only was transferred to the assay plate by a Pintool station (Kalypsys, San Diego, CA). The plates were incubated at 37 C for 5 h. After 1 uL of LiveBLAzerTM B/G FRET substrate was added using a Flying Reagent Dispenser (FRD, Beckman Coulter, Indianapolis, IN, USA), the plates were incubated at room temperature for 2.5 h, and fluorescence intensity was measured by an Envision plate reader (PerkinElmer, Shelton, CT). For cell viability readout that measures cytotoxicity, 3 ul/well of CellTiter-Glo reagent was added into the assay plates using a FRD. After 30 min incubation at room temperature, the luminescence intensity in the plates was measured using a ViewLux (PerkinElmer) plate reader.
For `CN(C)CCN(C)C`, the “activity change, negative = cytotoxicity” value was 1.77% (inactive).

On to `CCC1(c2ccccc2)CCC(=O)NC1=O` (stereo not given), for which the “activity change, negative = cytotoxicity” value was -25.4% (inactive).

In the case of `NCC1(CC(=O)O)CCCCC1`, the “activity change, negative = cytotoxicity” value was -7.58% (inactive).

`Clc1ccc(C(Cl)(Cl)Cl)cn1`: the “activity change, negative = cytotoxicity” value was -0.967% (inactive).

Take `NC1(c2ccccc2)CCCCC1`: the “activity change, negative = cytotoxicity” value is 4.64% [at 81.1 µM] (inactive).

As for `CCCCCCC1CCOC1=O` (stereo not given), the “activity change, negative = cytotoxicity” value is -0.568% (inactive).

`CCOC(=O)c1ncn2c1CN(C)C(=O)c1c(I)cccc1-2`: the “activity change, negative = cytotoxicity” value is 4.41% (inactive).

Take `COc1cccc([C@@]2(O)CCCC[C@@H]2CN(C)C)c1`: the “activity change, negative = cytotoxicity” value is 9.4% (inactive).

On to `CC[C@@H](CO)NC(=O)[C@@H]1C=C2c3cccc4c3c(cn4C)C[C@H]2N(C)C1`, for which the “activity change, negative = cytotoxicity” value is -0.315% (inactive).

`CC[C@H](O)C(C[C@H](C)N(C)C)(c1ccccc1)c1ccccc1`: the “activity change, negative = cytotoxicity” value is -1.84% [at 81.1 µM] (inactive).

For the molecule `CCC(C(N)=O)N1CCCC1=O` (stereo not given), the “activity change, negative = cytotoxicity” value is -27.8% (inactive).

On to `CC(C)(O)C(Cl)(Cl)Cl`, for which the “activity change, negative = cytotoxicity” value was -6.38% (inactive).

With `CC(C)c1ccc(O)cc1`, the “activity change, negative = cytotoxicity” value is 3.54% (inactive).

`ClCOCCl`: the “activity change, negative = cytotoxicity” value was -2.38% [at 81.1 µM] (inactive).

As for `O=C(NC(=O)c1c(F)cccc1F)Nc1cc(Cl)c(F)c(Cl)c1F`, the “activity change, negative = cytotoxicity” value was 8.39% (inactive).

Take `COc1cccc(C=O)c1`: the “activity change, negative = cytotoxicity” value was -2.22% (inactive).

Regarding `O=C(Cl)/C=C/C(=O)Cl`, the “activity change, negative = cytotoxicity” value was -6.55% [at 81.1 µM] (inactive).

`COc1ccc(CN2CCNCC2)c(OC)c1OC`: the “activity change, negative = cytotoxicity” value is -1.9% (inactive).

As for `C=CCN1CC[C@]23CCCC[C@H]2[C@H]1Cc1ccc(O)cc13`, the “activity change, negative = cytotoxicity” value is -14.4% (inactive).

On to `N#CC(Br)(Br)C(N)=O`, for which the “activity change, negative = cytotoxicity” value was 5.76% (inactive).

Turning to `CCCN1CCC[C@@H]2Cc3[nH]ncc3C[C@H]21`, the “activity change, negative = cytotoxicity” value was -20.8% (inactive).

In the case of `CNC(=O)O/N=C(/CSC)C(C)(C)C`, the “activity change, negative = cytotoxicity” value is 0.565% (inactive).

Consider `[P]#[In]`, for which the “activity change, negative = cytotoxicity” value was 12.8% (inactive).

On to `C/C(=N\NC(=O)Nc1cc(F)cc(F)c1)c1ncccc1C(=O)O`, for which the “activity change, negative = cytotoxicity” value is -2.32% (inactive).

As to `O=C(Cl)OCc1ccccc1`, the “activity change, negative = cytotoxicity” value was 17.7% [at 81.1 µM] (inactive).

On to `CN(CCO)CCO`, for which the “activity change, negative = cytotoxicity” value was 3.68% [at 81.1 µM] (inactive).

As to `CCOC(=O)N(C)N=O`, the “activity change, negative = cytotoxicity” value is 13% (inactive).

On to `Cc1ccc(S(=O)(=O)N[C@@H](CCCCN)C(=O)CCl)cc1`, for which the “activity change, negative = cytotoxicity” value is 19.6% (inactive).

Consider `CN1C(=O)COc2c(C(=O)NC3CN4CCC3CC4)cc(Cl)cc21` (stereo not given), for which the “activity change, negative = cytotoxicity” value is 0.131% (inactive).

On to `CCN[C@@H](C)Cc1ccccc1`, for which the “activity change, negative = cytotoxicity” value is 2.83% [at 81.1 µM] (inactive).

In the case of `CCN(CC)C1CCCCC1`, the “activity change, negative = cytotoxicity” value was 6.99% (inactive).

Turning to `N#CN`, the “activity change, negative = cytotoxicity” value was 5.81% [at 232 µM] (inactive).

In the case of `O=c1[nH]c2ccccc2n1C1CCNCC1`, the “activity change, negative = cytotoxicity” value is 10.6% (inactive).

As to `CC(C)NCC(O)c1ccc([N+](=O)[O-])cc1` (stereo not given), the “activity change, negative = cytotoxicity” value is -11.4% (inactive).

With `CCOP(=O)(CN(CCO)CCO)OCC`, the “activity change, negative = cytotoxicity” value was 5.14% (inactive).

In the case of `CCC1(c2cccc(O)c2)CCCCN(C)C1` (stereo not given), the “activity change, negative = cytotoxicity” value is 12.5% (inactive).

As to `Nc1c(Cl)c(F)nc(OCC(=O)O)c1Cl`, the “activity change, negative = cytotoxicity” value was 6.47% (inactive).

Take `CS(=O)(=O)Cl`: the “activity change, negative = cytotoxicity” value is -26.1% [at 81.1 µM] (inactive).

As to `CCCCCCCCBr`, the “activity change, negative = cytotoxicity” value was -25.7% (inactive).

For the molecule `CC[C@H](N)c1ccccc1`, the “activity change, negative = cytotoxicity” value was 11.8% (inactive).

Source of the values: PubChem BioAssay (Tox21).
